The supplement of paper PMC4206467

system: Perkinsus marinus PRA240; assay: ATP content (proliferation) relative to DMSO control; higher = more parasite growth (less inhibition); conditions: 20 µM; 4 days
Description: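 Perkinsus marinus PRA240 trophozoites (2-5x10^6 cells/ml, 100 µl, 96-well) were exposed once to MMV Malaria Box compounds at 20 µM (0.1% DMSO) in triplicate. ATP content (ATPlite bioluminescence) was read at day 4 post-exposure and normalised to DMSO + cells control wells (100% activity). Compounds were identified by joining plate and well to the Malaria Box list.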

Row | SMILES | ATP content
1 | CC(C)(C)CC(C)(C)NCC(O)COc1ccc(Cl)cc1Cl (stereo not given) | 123%
2 | O=C(Nc1ccc(Br)cc1)Nc1cccc(Cl)c1 | 142%
3 | COc1cc2c(cc1OC)C1=NNC(=O)C1=NC(C)(C)C2 | 42.2%
4 | O=C(Nc1ccc(CN2CCOCC2)cc1)c1ccc(-c2cc(Cl)ccc2Cl)o1 | 122%
5 | COCCn1c(C)nc2ccccc2c1=O | 130%
6 | Clc1cc(Br)ccc1-c1ccc(CNCC2CCNCC2)o1 | 243%
7 | CC(=O)c1ccc(NC(=O)CSc2nc(-c3ccccc3Cl)ns2)cc1 | 125%
8 | CCCCCCc1cc2cc(-c3nc4ccccc4[nH]3)c(=Nc3ccccc3C)oc2cc1O | 121%
9 | O=C(Nc1ccsc1C(=O)NC1CCCCC1)c1ccc(F)cc1 | 90%
10 | Cc1sc(NC(=O)c2ccccc2)c(C(c2cccs2)N2CCN(c3ccccc3)CC2)c1C (stereo not given) | 97.8%
11 | CCOc1cc2c(cc1OCC)C(c1cc(C)c(O)c(C)c1)NCC2 (stereo not given) | 133%
12 | CCOc1ccc2c(c1)CN(Cc1ccc(Cl)cc1)CO2 | 155%
13 | FC(F)(F)c1ccc(Nc2nnnc3ccccc23)cc1 | 44%
14 | COc1ccc(C(=O)Nc2ccc3nc(N4CCCCC4)cc(C)c3c2)cc1OC | 101%
15 | CCn1c2c(c(=N)c3c1CCC3)CCCC2 | 96.7%
16 | Oc1ccc(-c2nc(-c3ccc4oc5ccc(-c6[nH]c(-c7ccc(O)cc7)nc6-c6ccccc6)cc5c4c3)c(-c3ccccc3)[nH]2)cc1 | 124%
17 | CCc1ccc(Nc2cc(C)nc3nc(C)nn23)cc1 | 139%
18 | COc1ccc(C(=O)C2CC2c2ccc(Cl)cc2)cc1 (stereo not given) | 199%
19 | COc1ccc(C2c3ccc4ccccc4c3Oc3ncn(CCCN(C)C)c(=N)c32)cc1 (stereo not given) | 202%
20 | CC(C)CCNCC(O)Cn1c2ccccc2c2ccccc21 (stereo not given) | 140%

Row | SMILES | ATP content
21 | COc1cc(SC)ccc1C(=O)N1CCCC(C)C1 (stereo not given) | 134%
22 | O=C(NC1CCN(Cc2ccccc2)CC1)c1cc(C(=O)NC2CCN(Cc3ccccc3)CC2)cc(C(=O)NC2CCN(Cc3ccccc3)CC2)c1 | 90.4%
23 | CCOC(=O)c1cnc2ccc(Cl)cc2c1NCCCN(C)C | 147%
24 | CCOC(=O)c1c(C)n(-c2ccccc2)c2ccc(OC(=O)c3cc(OC)c(OC)c(OC)c3)cc12 | 141%
25 | c1ccc(-c2ccc(-c3nc4ccccc4[nH]3)cc2)cc1 | 16.5%
26 | CN(C)c1ccc(N2C(N)=NC(N)=NC2(C)C)cc1 | 114%
27 | O=C1C2=C(Nc3ccccc3SC2c2ccccc2)c2ccccc21 (stereo not given) | 17.1%
28 | CCOC(=O)c1cnc2ccc(OC)cc2c1NCc1ccccc1 | 69.3%
29 | CCCCCCc1cc2cc(-c3csc(C=Cc4ccccc4)n3)c(=O)oc2cc1O | 137%
30 | Cc1ccc(C)c(-c2csc(Nc3ccc(C)c(C)c3)n2)c1 | 93.6%
31 | O=C(c1ccccc1F)N(Cc1ccc(Cl)cc1)c1ccccn1 | 59%
32 | COc1ccc(C=C2SC(Nc3ccc(F)cc3)=NC2=O)c(OC)c1 | 60.7%
33 | Cc1c(C)n(CC(O)CNC2CCCCC2C)c2ccccc12 (stereo not given) | 106%
34 | O=C(NC1CCN(Cc2ccccc2)CC1)c1cc(-c2cccnc2)nc2ccc(Cl)cc12 | 137%
35 | OC(CNC1CCCCC1)Cn1c2ccc(I)cc2c2cc(I)ccc21 (stereo not given) | 4.02%
36 | COCCNCC(O)Cn1c2ccc(Cl)cc2c2cc(Cl)ccc21 (stereo not given) | 143%
37 | Cc1ccc(C(=O)c2oc3ccc4c(C)cc(=O)oc4c3c2C)cc1 | 123%
38 | COc1ccc2nc(C)cc(Nc3ccc(Cl)cc3)c2c1 | 103%
39 | OC1CCCCC1C1(NC(=S)Nc2ccccc2)CCCCC1 (stereo not given) | 127%
40 | O=C1CC(O)(C(F)(F)C(F)(F)F)Oc2ccccc21 (stereo not given) | 34.8%
